In test [1] the target is T1, Aurora kinase C (Homo sapiens) (UniProt Q9UQB9).
T1 sequence (whole entry): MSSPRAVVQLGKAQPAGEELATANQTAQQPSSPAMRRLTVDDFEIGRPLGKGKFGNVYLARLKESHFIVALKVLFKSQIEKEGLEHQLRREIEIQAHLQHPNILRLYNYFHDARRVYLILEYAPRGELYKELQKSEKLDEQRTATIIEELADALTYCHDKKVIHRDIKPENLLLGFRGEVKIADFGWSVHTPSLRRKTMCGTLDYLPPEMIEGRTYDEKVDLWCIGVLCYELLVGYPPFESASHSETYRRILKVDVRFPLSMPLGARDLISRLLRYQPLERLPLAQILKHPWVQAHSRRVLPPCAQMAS
The conditions noted are these: at 1 µM.

Test [2] concerns the target T1, Aurora kinase C (Homo sapiens). The conditions noted are these: at 10 µM.
The target in test [3] is Tyrosine-protein kinase receptor UFO (Homo sapiens) (UniProt P30530). The note with it: at 1 µM.
Sequence of Tyrosine-protein kinase receptor UFO (Homo sapiens) (P30530 whole entry): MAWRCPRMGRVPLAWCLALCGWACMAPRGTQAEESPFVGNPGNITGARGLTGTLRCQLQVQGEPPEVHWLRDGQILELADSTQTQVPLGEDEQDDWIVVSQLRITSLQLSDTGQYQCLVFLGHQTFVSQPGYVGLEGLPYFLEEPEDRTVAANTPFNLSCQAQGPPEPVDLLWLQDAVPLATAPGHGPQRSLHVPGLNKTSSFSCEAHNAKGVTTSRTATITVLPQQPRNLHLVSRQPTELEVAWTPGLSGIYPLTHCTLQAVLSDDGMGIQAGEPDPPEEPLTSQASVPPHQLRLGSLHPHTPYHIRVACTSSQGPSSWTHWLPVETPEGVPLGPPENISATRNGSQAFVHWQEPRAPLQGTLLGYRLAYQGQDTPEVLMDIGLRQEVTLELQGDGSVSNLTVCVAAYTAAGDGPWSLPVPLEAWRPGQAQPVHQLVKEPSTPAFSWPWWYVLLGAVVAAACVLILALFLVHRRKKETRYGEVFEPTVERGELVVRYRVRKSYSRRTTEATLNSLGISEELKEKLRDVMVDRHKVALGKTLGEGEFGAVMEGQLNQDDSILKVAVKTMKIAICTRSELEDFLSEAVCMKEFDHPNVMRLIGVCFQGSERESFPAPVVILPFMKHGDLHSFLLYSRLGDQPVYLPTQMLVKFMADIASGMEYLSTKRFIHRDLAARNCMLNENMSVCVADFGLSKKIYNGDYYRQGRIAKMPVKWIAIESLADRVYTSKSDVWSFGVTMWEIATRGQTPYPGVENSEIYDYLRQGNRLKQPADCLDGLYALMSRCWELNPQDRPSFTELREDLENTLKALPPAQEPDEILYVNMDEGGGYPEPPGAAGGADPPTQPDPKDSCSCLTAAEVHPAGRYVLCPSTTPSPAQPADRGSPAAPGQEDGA
Test [4] has the same target. The conditions noted are these: at 10 µM.
The target in test [5] is Protein-tyrosine kinase 6 (Homo sapiens) (UniProt Q13882). The conditions noted are these: at 1 µM.
Sequence of Protein-tyrosine kinase 6 (Homo sapiens) (Q13882 whole entry, looked up): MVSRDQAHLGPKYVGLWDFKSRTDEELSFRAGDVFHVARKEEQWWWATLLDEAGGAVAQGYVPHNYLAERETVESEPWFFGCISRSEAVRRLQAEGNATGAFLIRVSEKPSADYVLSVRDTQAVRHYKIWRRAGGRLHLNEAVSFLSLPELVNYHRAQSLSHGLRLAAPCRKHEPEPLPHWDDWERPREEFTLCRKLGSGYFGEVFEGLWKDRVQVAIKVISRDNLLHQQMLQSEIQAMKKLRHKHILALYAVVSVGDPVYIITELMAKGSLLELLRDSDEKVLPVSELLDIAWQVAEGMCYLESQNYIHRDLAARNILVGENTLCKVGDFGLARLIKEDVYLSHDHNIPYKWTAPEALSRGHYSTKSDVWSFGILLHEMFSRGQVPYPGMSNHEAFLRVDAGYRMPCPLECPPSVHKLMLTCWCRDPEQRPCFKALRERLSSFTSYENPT
For test [6] the target is unchanged. The conditions noted are these: at 10 µM.
Test [7] addresses Tyrosine-protein kinase BTK (Homo sapiens) (UniProt Q06187). The conditions noted are these: at 1 µM.
Test [8] shares this target. The conditions noted are these: at 10 µM.
For test [9], the target named is Tyrosine-protein kinase Blk (Homo sapiens) (UniProt P51451). The conditions noted are these: at 1 µM.
Sequence of Tyrosine-protein kinase Blk (Homo sapiens) (P51451 2-505 limits assumed): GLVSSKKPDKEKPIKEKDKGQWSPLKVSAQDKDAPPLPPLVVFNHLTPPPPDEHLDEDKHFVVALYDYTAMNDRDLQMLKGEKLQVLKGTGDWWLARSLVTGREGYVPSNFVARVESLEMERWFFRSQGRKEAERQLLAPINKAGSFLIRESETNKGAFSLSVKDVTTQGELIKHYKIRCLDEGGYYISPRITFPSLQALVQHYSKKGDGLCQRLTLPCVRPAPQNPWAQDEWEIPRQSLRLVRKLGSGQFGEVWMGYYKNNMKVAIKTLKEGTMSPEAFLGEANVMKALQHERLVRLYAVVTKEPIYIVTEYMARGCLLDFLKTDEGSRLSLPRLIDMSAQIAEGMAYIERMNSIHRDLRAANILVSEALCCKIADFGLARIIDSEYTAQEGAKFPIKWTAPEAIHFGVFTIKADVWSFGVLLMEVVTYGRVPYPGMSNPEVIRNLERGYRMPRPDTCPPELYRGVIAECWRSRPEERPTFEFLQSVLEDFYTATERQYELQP
For test [10] the target is unchanged. The note with it: at 10 µM.

Our source for the residual activity values is ChEMBL document CHEMBL2218924, “A broad activity screen in support of a chemogenomic map for kinase signalling research and drug discovery” (Biochem J, 2013).

Sequence of Tyrosine-protein kinase BTK (Homo sapiens) (Q06187 whole entry): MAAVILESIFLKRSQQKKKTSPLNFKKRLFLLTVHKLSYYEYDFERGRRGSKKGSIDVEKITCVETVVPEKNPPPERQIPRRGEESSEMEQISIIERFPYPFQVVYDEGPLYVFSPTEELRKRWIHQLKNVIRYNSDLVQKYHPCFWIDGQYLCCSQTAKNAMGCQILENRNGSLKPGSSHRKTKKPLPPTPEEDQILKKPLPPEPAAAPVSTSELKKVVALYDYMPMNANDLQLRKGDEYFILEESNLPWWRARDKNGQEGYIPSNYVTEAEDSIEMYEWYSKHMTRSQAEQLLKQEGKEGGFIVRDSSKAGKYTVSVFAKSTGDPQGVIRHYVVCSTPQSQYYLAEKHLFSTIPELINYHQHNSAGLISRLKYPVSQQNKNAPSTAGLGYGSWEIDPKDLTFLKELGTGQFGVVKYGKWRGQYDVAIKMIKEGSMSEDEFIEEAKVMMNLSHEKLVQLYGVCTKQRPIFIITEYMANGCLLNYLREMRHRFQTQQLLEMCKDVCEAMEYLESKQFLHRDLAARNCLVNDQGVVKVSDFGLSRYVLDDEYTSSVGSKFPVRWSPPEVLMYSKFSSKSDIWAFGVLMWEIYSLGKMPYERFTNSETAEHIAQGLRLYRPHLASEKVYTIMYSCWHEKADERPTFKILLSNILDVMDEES

For orientation: residual activity means the signal under treatment as a percentage of the control signal. As for `Cc1nc(-c2ccccc2)c(-c2ccncc2)o1`, the residual activity came out at 93% in [1]; 81% in [2]; 112% in test [3]; 79% in test [4]; 59% in test [5]; 43% in test [6]. Besides, the residual activity came to 91% in test [7], 83% in test [8], 95% in test [9] and 80% in test [10].

As for `Oc1c2ccccc2c2c3c(cccc13)N=N2`, the residual activity was determined as 9% in test [1]; 4% in test [2]; 50% in [3]; 17% in test [4]; 95% in [5]; 95% in test [6]. The residual activity in test [7] amounted to 88%; in [8] it was 57%; in test [9], 97%; in test [10], 45%.

Consider `COc1cccc(-c2cc(=O)c3ccccc3o2)c1N`, for which the residual activity in test [1] came to 99%; in test [2], 94%; in test [3], 119%; in [4], 111%; in test [5], 105%; in [6] it was 105%. Also, the residual activity in [7] came to 94%; in test [8], 100%; in test [9] it was 114%; in test [10] it was 103%.

In the case of `CO[C@H]1[C@@H](OC)C[C@H](C)[C@@H](OC)C2=CC(=O)C=C(NC(=O)/C(C)=C/C=C/[C@H](OC)[C@@H](OC(N)=O)/C(C)=C/[C@@H]1C)C2=O`, the residual activity was 76% in test [1]; 90% in test [2]; 104% in test [3]; 77% in test [4]; 109% in [5]; 106% in [6]. For the same compound, the residual activity in test [7] is 83%; in test [8], 101%; in test [9], 90%; in test [10], 78%.

As for `COc1cc2ncnc(Nc3ccc(NC(=O)c4ccccc4)cc3)c2cc1OC`, the residual activity in test [1] turned out to be 44%; in test [2], 4%; in test [3], 99%; in test [4], 40%; in test [5] it was 35%; in test [6], 10%. Also, the residual activity in test [7] was determined as 90%; in test [8] it was 68%; in test [9], 20%; in [10] it was 2%.

Consider `CNc1cc2c(Nc3cccc(Br)c3)ncnc2cn1`, for which the residual activity worked out at 85% in test [1]; 64% in test [2]; 75% in test [3]; 69% in [4]; 69% in test [5]; 53% in test [6]. Moreover, the residual activity was 98% in test [7], 83% in test [8], 103% in [9] and 65% in test [10].

As to `N#CCCc1ccc2c(c1)-c1[nH]c3ccc([N+](=O)[O-])cc3c1CC(=O)N2`, the residual activity in test [1] was determined as 63%; in [2] it was 22%; in test [3], 57%; in test [4], 35%; in [7] it was 79%; in [8] it was 66%. Besides, the residual activity in test [9] amounted to 24%; in [10], 11%.

On to `CCN(CC)CCCCN1c2ccccc2Oc2ccc(Cl)cc21`, for which the residual activity was found to be 108% in test [1]; 92% in [2]; 88% in test [3]; 83% in test [4]; 118% in test [5]; 108% in [6]. Besides, the residual activity worked out at 78% in test [7], 109% in [8], 110% in [9] and 88% in test [10].

On to `O=c1cc(-c2cccc3c2Sc2ccccc2S3)oc(N2CCOCC2)c1`, for which the residual activity in [1] was 102%; in test [2], 92%; in test [3], 102%; in [4], 86%; in test [5], 109%; in test [6], 96%. The residual activity in [7] stood at 87%; in test [8], 80%; in test [9] it was 101%; in [10], 76%.

Consider `CC#CC(=O)Nc1cc2c(Nc3ccc(F)c(Cl)c3)ncnc2cn1`, for which the residual activity in test [1] was 99%; in test [2] it was 73%; in test [3] it was 82%; in [4], 74%; in test [5], 99%; in test [6], 97%. The residual activity in test [7] was 47%; in [8], 16%; in test [9] it was 82%; in [10] it was 49%.

For the compound `Cn1cc(/C=C2\C(=O)Nc3ccc(S(N)(=O)=O)cc32)c2ccccc21`, the residual activity in [1] was 40%; in test [2], 39%; in [3], 13%; in test [4] it was 27%; in test [5] it was 97%; in [6] it was 101%. Moreover, the residual activity in test [7] was 19%; in test [8], 5%; in [9] it was 9%; in test [10] it was 3%.

`NC(=O)c1ccc2[nH]c(-c3ccc(Oc4ccc(Cl)cc4)cc3)nc2c1`: the residual activity amounted to 72% in test [1]; 79% in test [2]; 107% in [3]; 70% in test [4]; 102% in test [5]; 103% in test [6]. The residual activity in test [7] came to 89%; in [8], 86%; in test [9], 103%; in [10] it was 77%.

For the compound `Nc1n[nH]c2nnc(-c3c(-c4ccccc4)nn4ccccc34)cc12`, the residual activity was determined as 83% in [1]; 66% in [2]; 98% in test [3]; 84% in [4]; 95% in test [5]; 78% in [6]. Also, the residual activity in [7] stood at 86%; in [8] it was 47%; in test [9], 100%; in test [10], 63%.

On to `O=C1Nc2ccc(Br)cc2/C1=C\c1cc2c([nH]1)CCCC2`, for which the residual activity turned out to be 82% in test [1]; 69% in [2]; 72% in test [3]; 62% in [4]; 107% in test [5]; 107% in [6]. Besides, the residual activity in [8] turned out to be 109%; in [9], 82%; in test [10], 38%.

In the case of `Cc1cc2ncc(-c3ccccc3)nc2cc1C`, the residual activity in test [1] was 104%; in test [2], 87%; in test [3], 100%; in test [4] it was 88%; in [5], 103%; in [6], 101%. Besides, the residual activity in [7] was 94%; in test [8] it was 105%; in test [10] it was 95%.

For the compound `COc1cc2ncc(-c3ccccc3)nc2cc1OC`, the residual activity is 96% in test [3] and 84% in test [4].

For the compound `N#CC(C#N)=C(N)/C(C#N)=C/c1ccc(O)cc1`, the residual activity in [3] came out at 92%; in [4] it was 87%; in test [7], 94%; in test [8], 118%.

On to `COc1cc2ncnc(Nc3ccc(O)c(Br)c3)c2cc1OC`, for which the residual activity amounted to 45% in [1]; 10% in test [2]; 36% in test [3]; 17% in [4]; 18% in test [5]; 1% in test [6]. The residual activity in test [7] is 80%; in test [8], 33%; in [9] it was 21%; in [10], 3%.

As for `N#C/C(=C(\N)Sc1ccc(N)cc1)c1ccccc1C(F)(F)F`, the residual activity in test [1] was found to be 84%; in test [2], 83%; in test [3], 96%; in [4] it was 73%; in [5], 105%; in test [6], 114%. Besides, the residual activity was 91% in test [7], 93% in test [8], 90% in [9] and 79% in [10].

In the case of `c1ccc2c(-c3ccncc3)c[nH]c2c1`, the residual activity in test [1] was 66%; in test [2], 46%; in test [3], 81%; in test [4] it was 75%; in test [5], 95%; in test [6], 75%. Besides, the residual activity in [7] is 99%; in test [10] it was 107%.

As for `COc1ccc(S(=O)(=O)N(CCO)c2ccccc2CN(C)C/C=C/c2ccc(Cl)cc2)cc1`, the residual activity in [1] came out at 83%; in test [2] it was 88%; in [3] it was 107%; in [4] it was 82%; in [5], 100%; in [6], 88%. The values for the residual activity in test [8], in test [9] and in test [10] were 93%, 99% and 58%, respectively.

As to `O=[N+]([O-])c1ccc(-c2nc(-c3ccc(F)cc3)c(-c3ccncc3)[nH]2)cc1`, the residual activity in test [1] turned out to be 107%; in [2], 92%; in [3], 120%; in test [4], 106%; in test [5], 36%; in test [6], 31%. The residual activity stood at 91% in [7], 56% in [8], 110% in test [9] and 98% in test [10].

Turning to `O=C(Nc1cccc(Nc2nccc(Nc3cccc(C(F)(F)F)c3)n2)c1)C1CC1`, the residual activity is 69% in test [1]; 62% in test [2]; 79% in [3]; 81% in test [4]; 40% in test [5]; 46% in [6]. In addition, the residual activity amounted to 53% in [7], 6% in test [8], 77% in [9] and 57% in test [10].

`CO[C@@H]1[C@H](N(C)C(=O)c2ccccc2)C[C@H]2O[C@]1(C)n1c3ccccc3c3c4c(c5c6ccccc6n2c5c31)C(=O)NC4`: the residual activity in [1] came to 62%; in test [2], 20%; in test [3], 14%; in [4] it was 9%; in test [5] it was 98%; in test [6] it was 93%. Moreover, the residual activity in test [7] was found to be 60%; in test [8] it was 35%; in test [9], 7%; in test [10], 5%.

As to `CCN(CC)C(=O)c1ccc(Nc2nc(OCC3CCCCC3)c3nc[nH]c3n2)cc1`, the residual activity in test [1] is 1%; in test [2] it was 2%; in [3] it was 27%; in test [4], 7%; in test [5] it was 54%; in [6], 11%. The residual activity was 34% in test [7], -2% in test [8], 20% in [9] and 1% in test [10].

`O=C1c2ccccc2-[n+]2ccc3c([nH]c4ccccc43)c21`: the residual activity in test [1] was 83%; in [2], 72%; in test [3] it was 73%; in [4], 62%; in test [5], 97%; in [6] it was 80%. Moreover, the residual activity in [7] was 94%; in [8], 87%; in test [9], 95%; in [10], 76%.

Consider `O=C1NC(=O)c2c1c1c3ccccc3[nH]c1c1[nH]c3cc(Br)ccc3c21`, for which the residual activity in test [1] worked out at 89%; in test [2] it was 59%; in [3], 94%; in test [4], 80%; in test [5] it was 105%; in [6] it was 100%. Further, the residual activity is 79% in test [7], 68% in test [8], 102% in test [9] and 85% in [10].

On to `N#Cc1cnc2cnc(NCc3cccnc3)cc2c1Nc1ccc(F)c(Cl)c1`, for which the residual activity was determined as 71% in test [1]; 54% in test [2]; 19% in test [3]; 22% in test [4]; 70% in [7]; 58% in test [8]. Further, the figures for the residual activity in test [9] and in test [10] were 4% and 3%, respectively.

As for `c1ccc(-c2n[nH]c3c2oc2ccccc23)cc1`, the residual activity in [3] was determined as 81%; in test [4], 73%; in test [9] it was 98%; in test [10] it was 49%.
